# ssDAF12 agonist: S. stercoralis DAF-12 nuclear receptor activators, primary screen, cell-based, luminescence, HEK293, GRIP1 co-expression, lit1-tk-luc | Nuclear hormone receptor DAF-12 (Strongyloides stercoralis) | HEK293 ssDAF-12/GRIP1 lit1-tk-luc reporter; % of 3 µM dafachronic acid response | activation, % at 6.8 µM | 370,000 compounds, 1% hits;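 active = activation above the mean over all tested compounds plus 3 SD, cut at about 0.9% in these data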;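 also: 0% = DMSO-only wells and 100% = 3 µM delta7-dafachronic acid wells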
# DAX1 inh-1: DAX1 (NR0B1) inhibitors on StAR promoter, primary screen, cell-based, luminescence, SF-1 (NR5A1), full-length DAX-1 | inhibition, % at 6.8 µM | HEK293T StAR-luciferase reporter, SF-1/DAX-1 repression relief | 370,000 compounds, 1.1% hits | AID 652010, 2013;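 active = inhibition above the mean over all tested compounds plus 3 SD, cut at about 3.6% in these data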;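 also: 0% = DAX-1 cells with DMSO and 100% = cells lacking DAX-1 with DMSO; higher inhibition means more luminescence from relief of DAX-1 repression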
# hcDAF12 agonist: H. contortus DAF-12 nuclear receptor activators, primary screen, cell-based, luminescence, HEK293, lit1-tk-luc reporter. 370,000 compounds, 1.4% hits. activation, % at 6.8 µM. HEK293 hcDAF-12 lit1-tk-luc reporter; 0% DMSO, 100% Δ7-dafachronic acid;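 active = activation above the mean of all tested compounds plus 3 SD, cut at about 5.5% in these data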;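 also: 100% = response to 3 µM Δ7-dafachronic acid high control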
# hgDAF-12 ag: H. glycines DAF-12 receptor agonists, primary screen, cell-based, luminescence, HEK293, GAL4 fusion, UAS-luciferase; Nuclear hormone receptor DAF-12 (Heterodera glycines), GAL4 fusion; HEK293 GAL4-hgDAF12 UAS-luciferase reporter, agonist luminescence; normalized to butyrate control; activation, % at 6.8 µM; 370,000 compounds, 1.8% hits; AID 687014, 2013;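 active = activation above a cutoff set at the mean of all screened compounds plus 3 SD, cut at about 10% in these data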;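 also: 0% = DMSO wells and 100% = sodium butyrate wells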
# FXN GAA850 act: FXN promoter activators, primary screen, cell-based, luciferase luminescence, HEK293 lucGAA850 | activation, % at 6 µM | 360,000 compounds, 0.56% hits | HEK293 lucGAA850 FXN promoter luciferase reporter, 24 h; percent of 10 µM SAHA response;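 active = activation above the average of all compounds screened plus 3 SD, cutoff fixed separately per campaign, cut at about 7.5% in these data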;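 also: 0% = DMSO wells and 100% = 10 µM SAHA wells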
# DAX1 inh-2: DAX1 (NR0B1) inhibitors, primary screen, cell-based, HEK293, Gal4-DAX1, luciferase luminescence; 340,000 compounds, 0.99% hits; AID 504766, 2011; HEK293 Gal4-DAX1 luciferase reporter; Nuclear receptor subfamily 0 group B member 1 (Homo sapiens), P51843; inhibition, % at 6.75 µM;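 active = inhibition above the mean over all tested compounds plus 3 SD, cut at about 4.2% in these data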;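 also: 0% = DAX1-transfected cells with DMSO and 100% = empty-vector control cells with DMSO; inhibition shows as a rise in luminescence from relieved DAX1 repression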
# hgDAF12 ag: H. glycines DAF-12 receptor agonists, confirmation, cell-based, luminescence, HEK293, GAL4-LBD fusion. shares compounds with hgDAF-12 ag. HEK293 GAL4-hgDAF12 luciferase reporter, agonist mode; percent of butyrate response. activation, % at 6.8 µM. 3,300 compounds, 80% hits. AID 743050, 2013;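 active = mean activation over triplicate wells above the hit cutoff derived from the earlier primary screen, cut at about 11% in these data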;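 also: 0% = DMSO low control and 100% = 2 mM sodium butyrate high control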
# LXR ag 2: LXR agonists, Gal4 luciferase reporter, confirmation, counter-screen for hgDAF-12 agonist project, cell-based, luminescence, HEK293, H. glycines campaign; shares compounds with hgDAF-12 ag; 24 h; activation, % at 6.8 µM; 3,300 tested, under 10 active;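 active = mean activation of the triplicate above a set limit carried over from the primary screen, none filed active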
# Target sequence (P55055 whole entry, looked up, the tested form may be a part): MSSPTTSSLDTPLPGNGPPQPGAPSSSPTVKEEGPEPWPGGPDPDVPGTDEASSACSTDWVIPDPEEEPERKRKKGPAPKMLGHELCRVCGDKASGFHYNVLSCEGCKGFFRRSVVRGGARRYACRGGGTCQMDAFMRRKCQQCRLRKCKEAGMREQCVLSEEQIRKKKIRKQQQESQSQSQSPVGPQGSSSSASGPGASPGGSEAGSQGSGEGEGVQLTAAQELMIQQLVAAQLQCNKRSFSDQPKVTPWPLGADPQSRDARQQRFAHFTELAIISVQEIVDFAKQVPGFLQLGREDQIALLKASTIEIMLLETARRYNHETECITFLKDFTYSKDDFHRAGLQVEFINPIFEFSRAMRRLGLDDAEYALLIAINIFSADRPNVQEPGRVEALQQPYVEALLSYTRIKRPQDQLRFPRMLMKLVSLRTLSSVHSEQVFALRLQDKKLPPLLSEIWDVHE
# The depositor's hits bear a star; · = no result shown. The list is not random: actives were taken first. Their share in the collection is about 4.5%.
SMILES,ssDAF12 agonist,DAX1 inh-1,hcDAF12 agonist,hgDAF-12 ag,FXN GAA850 act,DAX1 inh-2,hgDAF12 ag,LXR ag 2
Oc1ccc(N=Nc2ccccc2)cc1,0,1,4,10,1,2,·,·
Cc1cc(-c2nc3cccnc3s2)ccc1NS(=O)(=O)c1cccs1,1,4.4*,6.5*,14*,4,1,13*,0
O=C(Nc1ccc2c(c1)OCCO2)C(CCc1ccccc1)N1CCC(Cc2ccccc2)CC1 (configuration not stated),-1,2,1,8,·,·,·,·
CCOC(=O)c1[nH]c2ccccc2c1NC(=O)NC(C)C,0,0,4,0,0,3,·,·
Cc1nc2ccc([N+](=O)[O-])cc2nc1C,-1,1,-1,-2,0,2,·,·
Cc1occc1C(=O)Nc1ccc(OCc2ccccc2)cc1,0,4.4*,4,14*,7,0,19*,0
Nc1nc2cc3c(cc2cc1C(=O)NCc1cccnc1)OCO3,-2,-1,0,4,·,·,·,·
Nc1nn(-c2ccccc2)c(N)c1N=Nc1cccc(F)c1,0,0,6.0*,19*,0,·,24*,1
COc1ccc(C)cc1CN(C)c1ccc(S(=O)(=O)N2CCN(C)CC2)cn1,-1,-2,-1,-3,0,0,·,·
CC(=O)N1CCc2cc(S(=O)(=O)NCCC(=O)NCc3ccc(Cl)cc3)ccc21,-2,-2,-1,0,·,·,·,·
Cc1cccc(OCCCC(=O)Nc2nc3ccccc3[nH]2)c1,-1,0,0,14*,0,-1,7,0
COc1cc2c(cc1OC)C(=Cc1ccc(N(C)C)cc1)C=C2,-1,-1,-1,2,2,1,·,·
Cc1ccc(OCC(=O)Nc2ccccc2F)cc1C,1,4,3,16*,3,2,13*,1
Cc1[nH]n(-c2ccccc2)c(=O)c1N=Nc1ccc(C#N)cc1,0,0,3,3,-1,3,·,·
Nc1nc(N)nc(-c2ccc(Cl)c(Cl)c2)n1,-1,1,0,21*,2,4,18*,1
CC1(C)OC(=O)C(=NNc2ccccc2)C(=O)O1,0,-1,-1,-1,3,0,·,·
Cc1ccccc1-n1c(C)c(C#N)c(=O)c(-[n+]2ccccc2)c1[S-],-1,0,1,-3,2,0,·,·
CCOC(=O)/C=C/c1cccc(OC)c1O,1,3.8*,2,14*,·,·,14*,0
CC(C)NC(=O)N[C@@H]1C[C@@H]2O[C@@H](CO)CC[C@@H]2O[C@@H]1CCc1ccc(-c2ccc(F)cc2)cc1,-1,-1,-1,1,·,·,·,·
COc1ccc(/C=C/C(=O)Nc2ccccc2)cc1OC,0,3,2,17*,2,0,10,0
CC(=O)Oc1ccc2occ(C(=O)c3cccs3)c2c1,-1,3,4,14*,2,0,11*,0
S=C(Nc1cc(Cl)cc(Cl)c1)NC(c1ccccc1)c1ccccc1,-2,·,-4,-7,·,·,·,·
C[C@H]1COc2cc(Br)ccc2S(=O)(=O)N1Cc1cn(Cc2ccc(Br)cc2)nn1,-2,-1,3,1,·,·,·,·
Cc1cc(C(=O)NCCc2ccccc2)ccc1[N+](=O)[O-],0,3,6,13*,3,3,12*,0
CC(C)(C)c1ccc(S(=O)(=O)N2CCC(c3cn4ccccc4n3)CC2)cc1,0,-1,-2,3,·,·,·,·
SMILES,ssDAF12 agonist,DAX1 inh-1,hcDAF12 agonist,hgDAF-12 ag,FXN GAA850 act,DAX1 inh-2,hgDAF12 ag,LXR ag 2
COc1ccc(NC(=O)C(C)N=C2NS(=O)(=O)c3ccccc32)cc1S(N)(=O)=O (configuration not stated),-1,2,1,15*,0,1,-2,0
CCOC(=O)N1CCN(C(=O)C[C@H]2C[C@@]3(C(=O)OC)C(=C[C@H](COCc4ccccc4)O[C@@H]3C)N(Cc3ccc4c(c3)OCO4)C2=O)CC1,-1,0,0,-2,·,·,·,·
Fc1ccc(-n2nnc(-c3ccccc3)n2)cc1,0,-1,-1,-3,0,1,·,·
COc1ccc2cc(-c3ccccc3)c(=O)oc2c1,1,2,3,14*,4,2,16*,1
N#Cc1cccc(NC(=O)Nc2cccs2)c1,-1,0,2,1,1,-1,·,·
O=C(N/N=C/c1ccccn1)c1c[nH]c2ccccc12,0,1,4,15*,2,3,13*,1
O=C(CNC(=O)c1ccccc1)OC1CCCCC1,-1,3,3,16*,5,2,18*,1
COc1ccc(C(=O)Nc2cccc(OC(=O)c3ccco3)c2)cc1,0,2,4,14*,3,-1,14*,1
O=c1c(-c2nc3ccccc3s2)cccn1Cc1ccc(Cl)cc1,-1,0,0,4,3,0,·,·
CC(=O)Nc1sc2c(c1-c1cc3ccccc3o1)CCNC2,0,·,5,2,·,·,·,·
O=C(Nc1ccc(Br)cc1)OCCN1CCCC12CCC(c1ccccc1)CC2 (configuration not stated),-2,·,0,3,·,·,·,·
Cc1ccc(/C=N/NC(=O)c2ccoc2C)s1,0,3,2,15*,4,1,10,1
COCC1CCN(Cc2nc(-c3cccs3)no2)C1 (configuration not stated),1,4,3,22*,6,·,10,0
COc1cccc2cc(-c3nc4ccccc4[nH]3)c(=O)oc12,1.1*,2,5,15*,6,2,17*,1
Cc1ccc(NC(=O)c2cncc(Br)c2)c(O)c1,0,3,6.2*,16*,-2,2,17*,0
CCN(CC)CCOC(=O)c1ccc(NC(=O)/C=C/c2cccs2)cc1,-2,0,1,-1,0,0,·,·
